Screens from PubChem BioAssay.
p53ts 32C tox: p53ts cell cytotoxicity, permissive temperature | H1299-p53A138V at 32C, ATP luminescence viability, 24 h | Potency, µM (doses to about 46.1 µM), for inactives: top-dose activity change, negative = cytotoxicity, hits mostly cytotoxic | 130,000 compounds, 0.93% hits;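 also: potency is read from the fitted curve at half-maximal effect; 0% = DMSO and -100% = full killing by reference compound; nearly all actives have a fitted effect of over 55% in size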
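ATP-content luminescence (ATPlite) read-out after 24 h compound exposure at 32C in H1299-p53A138V cells (600/well). Tested up to 46 uM. Normalized to DMSO (0%) and 100 uM tamoxifen (100% killing); Hill-fit AC50.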
p53ts 39C kill: p53ts cell cytotoxicity, nonpermissive temperature | Potency, µM (top dose mostly 46.1 µM), for inactives: at the highest dose activity change, negative = cell killing, hits mostly cytotoxic | 130,000 compounds, 1.5% hits | AID 902 | H1299-p53A138V viability at 39C, ATP luminescence, 24 h; also: potency is read from the fitted curve at half-maximal effect; % is scaled to controls: 0 for no effect and ±100 for the full control effect; nearly all actives have a fitted effect of over 55% in size
IkB sig inh: inhibitors of IkB signaling in ABC-DLBCL cells | 110,000 compounds, 0.04% hits | ABC-DLBCL IkBa-CBG/CBR dual luciferase ratio, 4 h; response scale: scaled: untreated 0%, proteasome inhibitor 100% | AID 445 | Potency, µM (doses to about 57.1 µM), without a hit: at the highest dose IkBa stabilization activation; active = well fitted curve in the direction sought with a large enough effect in the signal ratio, not every such curve was filed as active; inconclusive = small, poorly fitted or top-dose-only effect, or a change in a side signal; the % refers to the signal ratio;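 also: potency is read from the fitted curve at half-maximal effect; the direction sought is a rising ratio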
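Curves were fitted separately to fusion (green), unfused (red) and ratio luminescence, then classed by r2, magnitude and activity. Cells: OCI-Ly3, 4 h compound plus doxycycline at 37C; 10 uM MG-132 defined full response.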
Imprint erasure: inducers of genomic imprint erasure in mouse ES cells. Potency, µM (top dose mostly 60.7 µM), without a hit: top-dose activity change, positive = activation, hits mostly activators. mouse ES Peg3-LacZ reporter, beta-gal luminescence, 40 h. 110,000 compounds, 0.02% hits; also: potency is read from the fitted curve at half-maximal effect
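Gelatin-coated wells received 300 freshly trypsinized female ES cells with a Peg3LacZ-Neo reporter on the maternal allele, then incubated 40 hours at 37C. BetaGlo was added for 5 minutes at room temperature before a single luminescence read.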
TSHR ag: activates the human thyroid stimulating hormone receptor | P16473 | HEK293-CNG-TSHR cells (CNG channel as cAMP sensor), membrane potential dye, cAMP | Potency, µM (series often up to 57.1 µM), for inactives: at the top dose activation, usual class: activators | 73,000 compounds, 0.48% hits | AID 926; active = well fitted activation curve with a large enough effect in the main read-out, with a control signal flat, not every such curve was filed as active; inconclusive = small, poorly fitted or top-dose-only effect, or a change in a side signal; inactive = no such curve, though single readings can be large or run the other way; % of control where 0% means no effect;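 also: the control signal comes from parental cells without the receptor; potency is read from the fitted curve at half-maximal effect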
Target sequence (P16473 whole entry, looked up): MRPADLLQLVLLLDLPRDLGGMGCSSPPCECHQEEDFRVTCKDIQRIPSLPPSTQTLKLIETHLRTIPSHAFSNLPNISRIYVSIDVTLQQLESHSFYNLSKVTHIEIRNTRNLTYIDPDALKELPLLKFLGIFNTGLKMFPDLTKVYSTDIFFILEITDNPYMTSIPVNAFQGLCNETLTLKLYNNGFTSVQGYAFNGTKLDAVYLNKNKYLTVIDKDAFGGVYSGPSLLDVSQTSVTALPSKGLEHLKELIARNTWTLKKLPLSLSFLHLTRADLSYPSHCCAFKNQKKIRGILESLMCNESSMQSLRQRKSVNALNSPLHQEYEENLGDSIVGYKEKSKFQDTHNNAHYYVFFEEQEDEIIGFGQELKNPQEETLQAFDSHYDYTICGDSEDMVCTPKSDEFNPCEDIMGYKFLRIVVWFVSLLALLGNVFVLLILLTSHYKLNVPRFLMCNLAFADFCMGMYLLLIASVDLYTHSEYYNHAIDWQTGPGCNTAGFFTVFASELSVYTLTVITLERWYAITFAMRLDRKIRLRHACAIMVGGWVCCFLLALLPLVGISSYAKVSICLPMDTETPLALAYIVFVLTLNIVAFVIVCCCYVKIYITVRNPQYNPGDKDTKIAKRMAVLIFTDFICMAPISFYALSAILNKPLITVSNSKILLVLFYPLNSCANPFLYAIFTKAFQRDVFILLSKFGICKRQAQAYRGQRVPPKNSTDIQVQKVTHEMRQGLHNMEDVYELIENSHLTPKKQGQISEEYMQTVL
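cAMP rise detected as CNG-channel membrane depolarization by fluorescent dye (emission 590 nm), 30 min after compound, following 60 min dye loading containing 100 uM RO 20-1724 at room temperature. Cells: TSHR/CNG HEK 293, with parental CNG HEK 293 as control.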
HEK293 cAMP cs: parental HEK293 cAMP activation (counter-screen) | parental HEK293 CNG cAMP sensor, membrane potential fluorescence | Potency, µM (doses to about 57.1 µM), for the others: top-dose activation, usual class: activators | 73,000 compounds, 2.5% hits; also: potency is read from the fitted curve at half-maximal effect; % of control where 0% means no effect; nearly all actives have a fitted effect of over 55% in size
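Counterscreen for endogenous-receptor signalling: CNG-channel HEK 293 cells report cAMP rise by membrane depolarization. After 60 min dye equilibration with 100 uM RO 20-1724, compounds incubated 30 min before bottom-read fluorescence at 590 nm.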
HEK293 cAMP cnt: raises cAMP in parental HEK293 cells lacking TSH receptor | AID 953 | shares compounds with TSHR ag | parental HEK293 CNG biosensor, cAMP membrane potential fluorescence | 150 tested, under 10 active | activity change, negative = inhibition, % at 32.9 µM
* hit, by the source's call; ? = inconclusive; / = no result shown; [ ] = another dose, or the depositor's remark. Sampled rows, rich in hits. Any-hit rate of the full collection: about 3.1%. Unless noted, calls follow the shape of the dose curve; as a rule, active = well fitted curve in the direction sought with a large enough effect; inconclusive = small, poorly fitted or top-dose-only effect, or another doubt; inactive = no such curve, though single readings can be large; an effect the other way counts as inactive or inconclusive.

SMILES | p53ts 32C tox | p53ts 39C kill | IkB sig inh | Imprint erasure | TSHR ag | HEK293 cAMP cs | HEK293 cAMP cnt
C=CCn1c(NCc2ccc3c(c2)OCO3)nc2ccccc21 | -20% | -17% | 1% | 3% | 2% | 16% | 13[25.6 µM]
CC(C)Cn1c(-c2ccccc2Cl)nc2ccccc21 | -6% | -20% | ? | -14%[10.9 µM] | / | / | /
Cc1cnc(NC(=O)c2ccc3c(c2)C(=O)N(Cc2ccco2)C3=O)s1 | -5% | 6% | 1% | 2% | -19% | -12% | -11[25.6 µM]
CCc1ccccc1NC1=NCC(=O)N1Cc1ccc(OC)cc1 | -4% | -6% | 5% | -8% | 7.9µM* | 27% | -6
Cc1cc(C)nc(N(C#N)CC(=O)N2CCC(C(N)=O)CC2)n1 | 4µM* | 8% | -2% | -62% | / | 1% | -13
Cc1onc(-c2ccccc2)c1C(=O)N1CCCSC1=Nc1ccccc1 | 2% | -12% | 3% | -12% | ? | ? | 19
Cc1occc1-c1nnc(SCC(=O)Nc2ccccc2)n1C(C)c1ccccc1 (stereo not drawn) | -19% | -11% | ? | -17% | 7.9µM* | 31% | -10
Cc1ccc(N(CC(=O)NCc2ccco2)S(=O)(=O)c2ccccc2)cc1 | 24% | -1% | 5% | -11% | ? | ? | -7
CC1(C)CC2CC(C)(CN2S(=O)(=O)c2ccc(N)cc2)C1 (stereo not drawn) | -4% | 2% | 0% | -17% | 25µM* | 7% | -5
Cc1cc(C(=O)OCC(=O)N2CCOCC2)c2ccccc2n1 | 6% | 9% | 0% | -4% | 2% | 0% | /
CCc1ccc(C(=O)CC2(O)C(=O)N(Cc3ccc(C)cc3)c3ccccc32)cc1 (stereo not drawn) | -3% | ? | ? | -20%[10.9 µM] | / | / | /
Cc1ccc2nc(SCC(=O)O)nc(C)c2c1 | -3% | 1% | -5% | -6% | -7% | 6% | 13[25.6 µM]
Cc1ccc(Nc2ccccc2)cc1 | -13% | 4% | / | / | / | / | /
O=C1c2ccccc2C(=O)N1Cc1nc(-c2ccccc2)no1 | 13% | 3% | 11% | -4% | 21% | 4% | 21[25.6 µM]
COc1cc(OC)cc(-c2nnc(SCC(=O)N(C(C)C)C(C)C)o2)c1 | 8% | 3% | 0% | -9% | 25µM* | 24% | 17
c1ccc(-n2cnc3cc(NCc4ccncc4)ccc32)cc1 | -29% | -29% | 2% | -19% | -8% | -1% | 1[25.6 µM]
Cc1ccccc1Cn1c(=O)n(Cc2ccc(Cl)cc2)c(=O)c2cccnc21 | 3% | -5% | -2% | -3%[10.9 µM] | / | / | /
COc1ccc(C(=O)N(Cc2ccco2)Cc2cccs2)c(O)c1 | -8% | -6% | 1% | -13% | 2.5µM* | 24% | -7
CC(C)[C@H](N=Cc1ccccc1O)C(=O)O | -4%[9.22 µM] | 13%[9.22 µM] | -1%[11.4 µM] | 1%[10.9 µM] | 4%[11.4 µM] | 1%[11.4 µM] | /
COc1ccc(CC(=O)N2CC(=O)Nc3ccc(F)cc3C2c2ccccc2)cc1 (stereo not drawn) | 5% | 36% | -2% | -7%[10.9 µM] | / | / | /
COc1cc(/C=N/n2c(SC)nnc(C(C)(C)C)c2=O)ccc1O | -5% | -12% | 3% | -3% | 0% | -5% | -8[25.6 µM]
COc1cccc(C2CC(c3ccccc3OC)n3nc(N)nc3N2)c1 (stereo not drawn) | 4% | 0% | 0% | -3% | 5% | 8% | 6[25.6 µM]
CCN1CCc2nc(NC(=O)c3ccc4c(c3)OCCO4)sc2C1 | ? | ? | 1% | -30% | 4% | 16% | /
CS(=O)(=O)N1CCN(C(=O)c2cc(-c3cccs3)nc3ccccc23)CC1 | -24% | -15% | 3% | 2% | 20µM* | -4% | -5
CCOc1cc(C(=O)OCc2cc(=O)n3nc(CC)sc3n2)cc(OCC)c1OCC | -3% | -11% | -2% | -8%[10.9 µM] | / | / | /
SMILES | p53ts 32C tox | p53ts 39C kill | IkB sig inh | Imprint erasure | TSHR ag | HEK293 cAMP cs | HEK293 cAMP cnt
CCCN(CCC)C(=O)Cn1c(=O)n(-c2ccc(CC)cc2)c(=O)c2c3c(sc21)CCC3 | 12% | -1% | 16% | 5%[10.9 µM] | / | / | /
COc1ccc(-c2[nH]ncc2C(=O)NCc2ccccc2C)cc1 | 3% | 4% | -1% | ? | / | / | /
Cc1occc1-c1nnc(SCC(=O)NCc2ccc3c(c2)OCO3)n1CC(C)C | -1% | 14% | 0% | 2% | 16µM* | 29% | 10
COC(=O)c1cc(C(=O)OC)cc(N2C(=O)CC(Sc3nc(C)cc(C)n3)C2=O)c1 (stereo not drawn) | 4% | -4% | 3% | -4% | 25µM* | 0% | -8
COc1ccc(OC)c(NC(=O)[C@H](CSCc2ccccc2)N2Cc3ccccc3C2=O)c1 | 6% | -21% | 0% | -7%[10.9 µM] | / | / | /
O=C1CCCC=C1[C@@H](O)CCOCc1ccccc1 | -7%[9.22 µM] | 0%[9.22 µM] | / | / | 3%[11.4 µM] | 2%[11.4 µM] | /
COc1cccc(/C=N/NC(=O)c2cc(-c3ccc(C)cc3)n[nH]2)c1O | ? | ? | / | / | 24% | 14% | /
O=C(CN(c1ccc2c(c1)OCCO2)S(=O)(=O)c1ccccc1)NCc1ccco1 | 0% | 8% | 0% | -1% | 25µM* | 1% | 7
Cc1onc(-c2ccccc2Cl)c1C(=O)Nc1ccc(-n2nncc2-c2ccco2)cc1 | 13% | 16% | ? | -15% | 6.3µM* | -6% | -3
COC(=O)c1nnn(CC(=O)Nc2c(C)cccc2C)c1N | 0% | 11% | 4% | -5%[10.9 µM] | / | / | /
CCOC(=O)c1noc2nc(C)n(CC(=O)Nc3ccc(OC)c(Cl)c3)c(=O)c12 | 2% | -5% | -2% | -7%[10.9 µM] | / | / | /
Cc1nn(C)c(C)c1S(=O)(=O)N(CC(=O)Nc1nccs1)c1ccc(C(C)C)cc1 | 1% | -7% | 0% | -9% | 7.9µM* | 9% | -9
COc1cc(NC(=O)CCc2ccccc2)nc(OC)n1 | -6% | 2% | 5% | -13% | -13% | -4% | /
C[C@H](NC(=O)[C@@H]1C[C@H]1[C@@H](NC(=O)OCc1ccccc1)c1ccccc1)c1ccccc1 | 4% | -6% | / | -11% | ? | ? | /
COc1ccc(C(CNC(=O)COc2ccccc2C#N)N2CCOCC2)cc1 (stereo not drawn) | -1% | 1% | 1% | 0% | 3% | 19% | /
